In article PMC12350791 one finds cross-linked residues data, which are given here for 9 substances.

Holding throughout (assay): cross-linking mass spectrometry
Details in all cases: DSBSO, in cells or nuclear extract, not told apart

Assay [1] concerns the target VIRMA (UniProt Q69YN4).
Assay [2] concerns the target VPS35 (UniProt Q96QK1).
The target in assay [3] is YWHAB (UniProt P31946).
The target of assay [4] is YWHAG (UniProt P61981).
Assay [5] has as its target YWHAH (UniProt Q04917).
Assay [6] has as its target YWHAZ (UniProt P63104).
The target of assay [7] is ZC3H4 (UniProt Q9UPT8).

YWHAZ, sequence (P63104 whole entry): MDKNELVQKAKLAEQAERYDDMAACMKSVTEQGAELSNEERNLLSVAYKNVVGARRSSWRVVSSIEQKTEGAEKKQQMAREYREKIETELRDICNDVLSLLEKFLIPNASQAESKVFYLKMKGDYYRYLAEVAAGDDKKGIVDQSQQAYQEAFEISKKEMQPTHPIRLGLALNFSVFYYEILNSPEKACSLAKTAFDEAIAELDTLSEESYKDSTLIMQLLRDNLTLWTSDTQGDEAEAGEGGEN
VIRMA, sequence (Q69YN4 whole entry): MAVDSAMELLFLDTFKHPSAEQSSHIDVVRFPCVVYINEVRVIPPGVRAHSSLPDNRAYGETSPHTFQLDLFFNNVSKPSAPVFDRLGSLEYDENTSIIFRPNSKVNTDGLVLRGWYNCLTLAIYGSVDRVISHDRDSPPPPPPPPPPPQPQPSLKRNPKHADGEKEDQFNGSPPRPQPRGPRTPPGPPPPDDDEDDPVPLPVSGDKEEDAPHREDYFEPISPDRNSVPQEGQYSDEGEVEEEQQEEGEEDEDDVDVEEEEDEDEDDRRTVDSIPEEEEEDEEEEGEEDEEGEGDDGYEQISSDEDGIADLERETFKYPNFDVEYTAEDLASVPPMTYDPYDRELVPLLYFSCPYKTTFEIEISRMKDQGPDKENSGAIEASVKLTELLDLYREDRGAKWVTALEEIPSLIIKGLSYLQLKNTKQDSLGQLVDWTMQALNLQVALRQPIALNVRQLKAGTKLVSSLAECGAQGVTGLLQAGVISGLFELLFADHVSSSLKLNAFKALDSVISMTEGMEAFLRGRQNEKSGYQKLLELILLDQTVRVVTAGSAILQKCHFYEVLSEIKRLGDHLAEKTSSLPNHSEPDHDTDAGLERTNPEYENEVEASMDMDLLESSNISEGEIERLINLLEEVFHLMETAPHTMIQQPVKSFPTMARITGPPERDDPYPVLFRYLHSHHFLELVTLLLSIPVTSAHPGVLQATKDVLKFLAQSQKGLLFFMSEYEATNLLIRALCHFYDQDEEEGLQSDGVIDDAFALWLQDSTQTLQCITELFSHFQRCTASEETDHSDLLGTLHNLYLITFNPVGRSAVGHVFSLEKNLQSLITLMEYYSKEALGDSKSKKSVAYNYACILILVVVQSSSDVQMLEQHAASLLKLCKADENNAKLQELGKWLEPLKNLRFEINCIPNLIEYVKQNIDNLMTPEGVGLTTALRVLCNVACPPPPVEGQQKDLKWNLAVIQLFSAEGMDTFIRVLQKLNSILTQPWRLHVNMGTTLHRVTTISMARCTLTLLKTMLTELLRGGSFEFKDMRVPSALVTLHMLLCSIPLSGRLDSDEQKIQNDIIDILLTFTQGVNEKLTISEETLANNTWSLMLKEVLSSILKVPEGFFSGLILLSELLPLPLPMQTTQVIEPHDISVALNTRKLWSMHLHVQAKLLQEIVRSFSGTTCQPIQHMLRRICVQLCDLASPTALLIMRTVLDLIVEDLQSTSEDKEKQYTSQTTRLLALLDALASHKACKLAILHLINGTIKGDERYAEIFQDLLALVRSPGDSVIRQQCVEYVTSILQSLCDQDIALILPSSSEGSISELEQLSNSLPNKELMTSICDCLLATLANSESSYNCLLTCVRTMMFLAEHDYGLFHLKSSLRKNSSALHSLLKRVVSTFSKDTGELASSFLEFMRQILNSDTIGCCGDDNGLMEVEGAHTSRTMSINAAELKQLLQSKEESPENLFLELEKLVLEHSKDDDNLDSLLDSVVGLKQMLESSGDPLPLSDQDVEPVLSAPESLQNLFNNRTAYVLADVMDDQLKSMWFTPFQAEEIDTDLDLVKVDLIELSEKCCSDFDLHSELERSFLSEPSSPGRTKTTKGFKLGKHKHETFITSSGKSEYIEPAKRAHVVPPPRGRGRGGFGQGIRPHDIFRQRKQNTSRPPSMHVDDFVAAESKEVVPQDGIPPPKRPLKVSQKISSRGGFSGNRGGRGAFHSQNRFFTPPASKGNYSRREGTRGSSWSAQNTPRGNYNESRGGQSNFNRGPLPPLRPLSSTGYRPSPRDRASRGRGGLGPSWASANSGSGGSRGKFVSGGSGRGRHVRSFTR
YWHAH, sequence (Q04917 whole entry): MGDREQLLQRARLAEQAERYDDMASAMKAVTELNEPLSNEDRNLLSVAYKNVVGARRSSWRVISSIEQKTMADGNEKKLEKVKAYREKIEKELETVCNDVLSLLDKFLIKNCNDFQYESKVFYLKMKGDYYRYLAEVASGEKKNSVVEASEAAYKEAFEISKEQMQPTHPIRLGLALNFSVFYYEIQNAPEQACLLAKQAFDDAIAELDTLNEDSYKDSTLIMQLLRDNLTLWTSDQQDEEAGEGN
YWHAZ, P63104, sequence (P63104 whole entry): as the sequence (P63104 whole entry) above
YWHAG, P61981, sequence (P61981 whole entry): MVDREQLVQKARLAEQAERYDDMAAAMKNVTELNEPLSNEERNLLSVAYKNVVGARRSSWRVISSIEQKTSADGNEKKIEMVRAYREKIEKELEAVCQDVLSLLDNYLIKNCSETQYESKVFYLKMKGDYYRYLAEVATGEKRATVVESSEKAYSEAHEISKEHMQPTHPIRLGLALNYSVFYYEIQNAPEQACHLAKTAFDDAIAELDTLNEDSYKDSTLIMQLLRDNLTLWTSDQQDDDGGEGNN
YWHAG, sequence (P61981 whole entry): as above
YWHAB, sequence (P31946 whole entry): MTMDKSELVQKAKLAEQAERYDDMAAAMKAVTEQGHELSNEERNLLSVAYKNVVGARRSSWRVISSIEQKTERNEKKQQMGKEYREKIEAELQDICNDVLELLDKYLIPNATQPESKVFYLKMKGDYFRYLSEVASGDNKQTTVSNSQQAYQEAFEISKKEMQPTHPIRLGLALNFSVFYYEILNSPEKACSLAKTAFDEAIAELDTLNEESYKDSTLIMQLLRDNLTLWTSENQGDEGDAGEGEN
YWHAB, P31946, sequence (P31946 whole entry): as above
YWHAQ, P27348, sequence (P27348 whole entry): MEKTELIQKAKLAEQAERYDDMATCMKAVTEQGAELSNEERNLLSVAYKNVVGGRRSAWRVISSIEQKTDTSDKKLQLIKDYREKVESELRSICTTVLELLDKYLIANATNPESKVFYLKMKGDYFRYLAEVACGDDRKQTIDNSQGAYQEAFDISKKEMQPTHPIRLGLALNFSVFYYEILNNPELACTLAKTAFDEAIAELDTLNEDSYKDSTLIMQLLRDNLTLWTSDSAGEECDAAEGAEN
WDR82, Q6UXN9, sequence (Q6UXN9 whole entry): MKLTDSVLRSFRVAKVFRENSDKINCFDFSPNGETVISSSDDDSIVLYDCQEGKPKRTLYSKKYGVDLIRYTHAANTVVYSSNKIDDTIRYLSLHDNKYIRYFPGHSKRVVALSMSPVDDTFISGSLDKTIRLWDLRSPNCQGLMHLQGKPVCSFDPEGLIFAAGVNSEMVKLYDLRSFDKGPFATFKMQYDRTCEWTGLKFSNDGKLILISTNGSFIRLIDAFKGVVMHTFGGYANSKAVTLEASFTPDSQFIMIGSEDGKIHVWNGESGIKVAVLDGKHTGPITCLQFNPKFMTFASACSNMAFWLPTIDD
WTAP, Q15007, sequence (Q15007 whole entry): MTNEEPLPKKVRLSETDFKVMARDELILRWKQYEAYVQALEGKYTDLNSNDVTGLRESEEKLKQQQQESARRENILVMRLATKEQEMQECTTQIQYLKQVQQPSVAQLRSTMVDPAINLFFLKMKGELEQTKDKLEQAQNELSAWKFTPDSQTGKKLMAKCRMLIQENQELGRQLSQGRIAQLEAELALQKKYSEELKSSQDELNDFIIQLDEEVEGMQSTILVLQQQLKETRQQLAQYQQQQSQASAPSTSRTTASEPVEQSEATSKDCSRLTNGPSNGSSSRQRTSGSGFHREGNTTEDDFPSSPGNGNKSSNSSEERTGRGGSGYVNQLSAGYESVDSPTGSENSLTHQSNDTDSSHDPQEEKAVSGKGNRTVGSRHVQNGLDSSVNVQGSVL
YWHAE, P62258, sequence (P62258 whole entry): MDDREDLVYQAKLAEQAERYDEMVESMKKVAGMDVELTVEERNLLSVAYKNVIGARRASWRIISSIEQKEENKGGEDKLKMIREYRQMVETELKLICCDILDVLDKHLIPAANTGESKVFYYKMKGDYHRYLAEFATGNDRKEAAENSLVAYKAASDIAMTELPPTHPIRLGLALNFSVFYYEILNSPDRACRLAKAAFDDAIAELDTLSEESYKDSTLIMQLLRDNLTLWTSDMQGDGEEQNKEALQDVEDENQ

In the case of WTAP, Q15007, the cross-linked residues result in assay [1] is reported as “K268 - K399”. ZC3H13, Q5T200: the cross-linked residues result in assay [1] is listed as “K1535 - K576”. VPS26A, O75436: in assay [2], the cross-linked residues result is reported as “K30 - K44”. Consider YWHAQ, P27348, for which the cross-linked residues entry in assay [3] is “K85 - K11”. Turning to YWHAB, P31946, the cross-linked residues entry in assay [4] is given as “K87 - K10”. As for YWHAZ, P63104, the cross-linked residues result in assay [5] is listed as “K9 - K91”. With YWHAE, P62258, the cross-linked residues entry in assay [6] is reported as “K12 - K68”. For YWHAG, P61981, in assay [6], the cross-linked residues result was “K77 - K9”. WDR82, Q6UXN9: the cross-linked residues result in assay [7] is reported as “K181 - K935”.
